How the values were obtained:
Conditions in all cases: concentration: 1 μM,replicates: in singlicate; n = 1
FGFR1 = test system: FGFR1
FGFR2 = test system: FGFR2
FGFR3 = test system: FGFR3
FGFR4 = test system: FGFR4
FGR = test system: FGR
FLT1 = test system: FLT1
FLT3-autoinhibited = test system: FLT3-autoinhibited
FLT3 = test system: FLT3
FLT4 = test system: FLT4
FRK = test system: FRK
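Further: KINOMEscan kinase panel screen.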

Structure (SMILES)	%Inh (FGFR1) [%]	%Inh (FGFR2) [%]	%Inh (FGFR3) [%]	%Inh (FGFR4) [%]	%Inh (FGR) [%]	%Inh (FLT1) [%]	%Inh (FLT3-autoinhibited) [%]	%Inh (FLT3) [%]	%Inh (FLT4) [%]	%Inh (FRK) [%]
C[C@@H](Oc1cc(-n2cnc3ccc(-c4ccncc4)cc32)sc1C(N)=O)c1ccccc1Cl [GSK483724]	11	6	29	15	27	35	6	53	37	14
O=C(Nc1ccccc1)c1cccc(Oc2ccc3nccn3n2)c1	41	19	20	0	10	79	16	0	5	0
CCOC(=O)N1CCC(n2cnc(-c3ccc(F)cc3)c2-c2ccnc(N)n2)CC1 [SB-219952]	0	12	12	0	0	33	14	24	0	2
CNC(=O)c1ccccc1Nc1nc(Nc2cccc(CS(C)(=O)=O)c2)ncc1C.O=CO [GSK1520489]	99.9	99.3	99.8	94.6	99.2	98.2	89	99.1	100	98.2
O=C(Nc1cccc(Oc2ccc3nccn3n2)c1)Nc1cccc(C(F)(F)F)c1	29	4	0	0	18	93.2	0	59	99	77
CCn1c(-c2nonc2N)nc2cncc(Br)c21 [SB-738004]	3	69	24	2	17	21	53	0	19	0
Cc1ccc(CC(=O)N2CCc3cc(-c4cn(C)c5ncnc(N)c45)ccc32)cc1 [GSK2634758]	14	14	2	0	37	32	0	40	0	0
Cc1cccc(-c2nc(Nc3ccncc3)c3sccc3n2)n1 [GW869641]	16	0	7	8	11	26	14	41	15	1
Cn1ccc2ncnc(Oc3ccc(NC(=O)Nc4cccc(C(F)(F)F)c4)c(Cl)c3)c21		10	0	14	5	99.6	0	84	99.9	94.9
Cl.Nc1n[nH]c2cc(-c3ccccn3)ccc12 [GSK2189892]	0	15	0	0	10	19	0	0	0	1
COc1cccc(OC)c1C(=O)Nc1cccc(-c2nn3ccccc3c2-c2ccnc(Nc3cccc(F)c3)n2)c1 [GSK361065]	11	0	0	0	23	32	0	49	27	16
COc1cc2ncn(-c3cc(OCC4CCCCC4)c(C(N)=O)s3)c2cc1OC [GSK204559]	26	3	12	9	29	44	0	0	66	4
CS(=O)c1ccc(-c2coc3ccc(-c4n[nH]c(=O)o4)cc23)cc1 (centres unmarked)	5	8	3	0	0	19	0	16	3	0
COc1cc(Nc2nccc(N3CCC(NC(=O)c4cccc(C#N)c4)C3)n2)cc(OC)c1OC (centres unmarked) [GSK1379751]	0	0	5	7	37	0	0	44	11	0
Cn1ccc2ncnc(Oc3ccc(NC(=O)Nc4ccnc(C(F)(F)F)c4)c(Cl)c3)c21		5	0	0	2	94.5	0	64	97.4	2
Cn1ccc2ncnc(Oc3ccc(NC(=O)Nc4cncc(C(F)(F)F)c4)c(Cl)c3)c21		0	0	0	0	94.5	0	95.7	99.7	72
CSc1nccc(-c2c(-c3ccc(F)cc3)ncn2CCCN2CCOCC2)n1.Cl [SB-217146]	0	0	0	0	0	0	0	0	0	0
